Screens deposited in PubChem BioAssay by National Center for Advancing Translational Sciences (NCATS).
Compounds with a hit are over-represented: about 15% of the library has one in this group of screens.
TDP1 cell noCPT: qHTS for Inhibitors of human tyrosyl-DNA phosphodiesterase 1 (TDP1): qHTS in cells in absence of CPT. DT40 Tdp1-/- hTDP1 cells, no CPT, ATP luminescence, 48 h. Potency, µM (highest dose often 46.2 µM), for inactives: at the highest dose activity change, negative = growth inhibition, actives largely listed as inhibitors. 420,000 tested, 15% active. AID 686978, 2013; note: nearly all actives have a fitted effect of over 55% in size
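DT40 Tdp1-/-;hTDP1 cells, no CPT (DMSO vehicle only), 400 cells/well; compounds pin-transferred; ≥48 hr, 37 °C; CellTiter-Glo 30 min RT dark, luminescence read.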
RORg inh: inhibitors of mouse ROR gamma transcriptional activity; Drosophila S2 Gal4-RORgamma UAS-luciferase reporter, 20 h; Potency, µM (doses to about 53.6 µM), inactives show at the highest dose activity change, negative = inhibition, usual class: inhibitors; 310,000 tested, 5.4% active; AID 2551; note: nearly all actives have a fitted effect of over 60% in size
Target sequence (P51450 whole entry, looked up, the tested form may be a part): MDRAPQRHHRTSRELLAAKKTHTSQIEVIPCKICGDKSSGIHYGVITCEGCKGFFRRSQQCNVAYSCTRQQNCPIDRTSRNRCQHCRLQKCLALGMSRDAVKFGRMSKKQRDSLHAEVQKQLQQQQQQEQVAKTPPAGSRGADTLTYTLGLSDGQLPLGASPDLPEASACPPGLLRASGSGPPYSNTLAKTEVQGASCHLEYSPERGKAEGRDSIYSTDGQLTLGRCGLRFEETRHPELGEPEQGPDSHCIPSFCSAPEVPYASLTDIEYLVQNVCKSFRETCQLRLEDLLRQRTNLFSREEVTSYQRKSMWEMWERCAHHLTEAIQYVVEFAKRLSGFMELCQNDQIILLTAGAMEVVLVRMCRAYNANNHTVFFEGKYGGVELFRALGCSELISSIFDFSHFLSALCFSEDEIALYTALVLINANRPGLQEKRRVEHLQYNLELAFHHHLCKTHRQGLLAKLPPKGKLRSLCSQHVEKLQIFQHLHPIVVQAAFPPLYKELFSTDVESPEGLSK
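Luminescence from a UAS-regulated Photinus luciferase reporter in stably transfected Drosophila Schneider cells is measured; decreased signal marks ROR gamma inhibition. Fusion expression is induced by 700 uM copper sulfate for 20 hr.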
ELG1 repair inh: ELG1-dependent DNA repair inhibition; Potency, µM (doses to about 46.1 µM), for inactives: top-dose activity change, negative = inhibition, actives largely listed as inhibitors; HEK293T ELG1-luciferase reporter, luminescence, 16 h; DNA damage induced by 5-fluorouridine; 330,000 tested, 2.3% active; note: nearly all actives have a fitted effect of over 55% in size
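Step one: seed 2,000 cells per well. Step two: pin-transfer compound or DMSO alongside 5-fluorouridine. Step three: incubate 16 hr, 37 °C, 5% CO2. Step four: add ONE-Glo, wait 30 min, read luminescence.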
ALOX12 inh: blocks human arachidonate 12S-lipoxygenase; AID 1671190; purified 12hLO, xylenol orange hydroperoxide absorbance; 580,000 tested, 1.1% active; Potency, µM (highest dose often 108 µM), for inactives: at the highest dose activity change, negative = inhibition, actives largely listed as inhibitors
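Hydroperoxide product was detected by ferrous iron/xylenol orange as the 573 to 405 nm absorbance ratio. Arachidonic acid at 40 uM (final) was turned over for 30 min at room temperature by 150 nM human 12hLO, pH 7.0 Hepes buffer, after 15 min compound preincubation.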
DT40 TDP1 CPT: DT40-hTDP1 cell growth loss with CPT; 420,000 tested, 12% active; AID 686979; Potency, µM (top dose mostly 46.2 µM), for inactives: at the highest dose activity change, negative = growth inhibition, most hits filed as inhibitors; chicken DT40 Tdp1-/-;hTDP1 cells + 20 nM CPT, ATP luminescence, 48 h; note: nearly all actives have a fitted effect of over 55% in size
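Chicken DT40 Tdp1-/- cells stably complemented with human TDP1 were seeded at 400 cells/well in medium containing 20 nM camptothecin, exposed to pin-transferred compounds, and grown at 37 °C for at least 48 hr. Viability was read as ATP luminescence.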
Gal4-VP16 FLuc: inhibits Gal4-VP16 luciferase reporter, ROR gamma counter-screen | Potency, µM (top dose mostly 53.6 µM), inactives show at the highest dose activity, negative = inhibition, hits mostly inhibitors | Drosophila S2 Gal4-VP16 UAS-luciferase, luminescence, 20 h | 310,000 tested, 3.5% active;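 note: Gal4-VP16 expression switched on by copper sulfate through the metallothionein promoter; nearly all actives have a fitted effect of over 50% in size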
Active calls of the source: *; ? = inconclusive; . = no result given; [ ] = remark or other dose. Calls come from the whole dose curve; as a rule, active = well fitted curve in the direction sought with a large enough effect; inconclusive = small, poorly fitted or top-dose-only effect, or another doubt; inactive = no such curve, though single readings can be large; an effect the other way counts as inactive or inconclusive. % is set by controls: 0 for no effect and ±100 for the full control effect; potency is the fitted concentration of half-maximal effect.

SMILES | TDP1 cell noCPT | RORg inh | ELG1 repair inh | ALOX12 inh | DT40 TDP1 CPT | Gal4-VP16 FLuc
CC(C)NC(=S)NNc1nc2ccccc2s1 | 2.9µM* | 2.5µM* | 0% | ? | 1.5µM* | 4µM*
CS(=O)(=O)c1ccc2nc(NC(=O)CC3CCCC3)sc2c1 | 13µM* | ? | ? | -23% | ? | -7%
CN1C(=O)Cc2cc(S(=O)(=O)CCC(=O)Nc3ccc(Cl)c(C(F)(F)F)c3)ccc21 | ? | . | . | -17% | 23µM* | .
CCCCOc1ccc(C(=O)N2CCC[C@H]2c2nc(-c3ccc(F)cc3)no2)cc1 | . | . | . | 5% | . | .
Cc1ccc(S(=O)(=O)N2CCC(=O)N(CCOC(=O)Nc3ccccc3C)CC2)cc1 | ? | -11% | 0% | ? | -27% | -9%
CCOC(=O)C1=C[C@@H](C(C)(C)C)N(S(=O)(=O)c2ccc(C)cc2)[C@H]1c1ccc(C#N)cc1 | -75% | . | . | 46% | ? | .
COc1cccc(OCc2cc(C(=O)N(Cc3nccn3C)C(C)C)no2)c1 | -5% | -1% | 0% | 16% | -8% | 2%
CCC12CN3CC(CC)(CN(C1)C3c1c(O)ccc3ccccc13)C2=O (stereo not drawn) | -6% | ? | -2% | -7% | -3% | ?
O=[N+]([O-])c1cccc(-c2cn(-c3ccccc3)c(=S)[nH]2)c1 | -28% | 2µM* | 28% | -16% | -1% | 11µM*
CC1=CC2=NC(=O)/C(=C\c3ccc(OC(=O)c4ccco4)cc3)C(=N)N2O1 | -2% | -13% | -13% | 0% | -1% | 5%
CCN(CC)CCCNC(=O)CNc1nc(Cl)nc2nc[nH]c12 | . | . | . | -15% | . | .
COc1ccccc1-c1cc(C(=O)Nc2sc3c(c2C#N)CCC(C)C3)c2ccccc2n1 (stereo not drawn) | ? | 8% | -13% | -7% | ? | -3%
Cc1nc2sc(-c3ccccc3)cc2c(=O)[nH]1 | ? | ? | ? | -3% | ? | ?
COc1ccc(-c2nc3cc(C)ccc3cc2CN2CCCC(C#N)C2)cc1OC (stereo not drawn) | . | . | . | 33% | . | .
CC(NC(=O)C(Cc1ccccc1)NC(=O)OC(C)(C)C)c1ccc(O)cc1 (stereo not drawn) | . | . | . | 7% | . | .
CCOC(=O)c1ccc(NC(=O)C(=O)NCC2(c3ccc(OC)cc3)CCOCC2)cc1 | 15µM* | ? | ? | 0% | ? | ?
C(=C\c1ccco1)/C1=NN(c2ccccc2)C(c2ccco2)C1 (stereo not drawn) | 23µM* | ? | ? | . | ? | ?
Cc1cc(Cl)c(OCCOCCN2CCN(C)CC2)c(Br)c1 | ? | 27%[1.91 µM] | -6% | ? | ? | 11%
CC1CCCN(S(=O)(=O)c2ccc(NC(=O)Cc3ccc(S(=O)(=O)N4CCOCC4)s3)cc2)C1 (stereo not drawn) | 18µM* | . | -21% | -24% | ? | .
O=C(NCc1nnc2ccc(-c3ccccc3)nn12)c1ccc[nH]c1=O | . | . | . | 9% | . | .
COc1ccc(C2CC(c3ccccc3)=NN2C(=O)COC(=O)c2cnc(Cl)c(Cl)c2)cc1 (stereo not drawn) | ? | 3% | ? | -15% | 21µM* | -10%
O=[N+]([O-])c1cc(-c2cnc3ccccc3n2)ccc1Oc1ccc(Br)cc1 | 13µM* | ? | ? | -23% | ? | 11%
COc1ccc(Cl)cc1NC(=O)CSc1nc(N2CCOCC2)nc(N2CCOCC2)n1 | ? | -29% | 26µM* | 9% | ? | -8%
C[C@H](NC(=O)C1CC(=O)N(c2ccc(F)cc2)C1)C(=O)NCCc1c[nH]c2ccccc12 (stereo partly drawn) | . | . | . | 44% | . | .
Cn1c(/C=C/c2ccc(Cl)cc2)c([N+](=O)[O-])c(=O)n(C)c1=O | 21µM* | ? | ? | 5% | ? | -19%
SMILES | TDP1 cell noCPT | RORg inh | ELG1 repair inh | ALOX12 inh | DT40 TDP1 CPT | Gal4-VP16 FLuc
COc1cc(NC(=O)N2CCC3(CC2)Nc2ccccc2-n2cccc23)cc(OC)c1OC | ? | . | . | 0% | 21µM* | .
Nc1c(C(=O)NCc2ccccc2)c2nc3ccccc3nc2n1CCCN1CCOCC1 | -80% | -28% | 21µM* | -26% | ? | -24%
CCCCCCSc1ccc(-c2nc3cc(C)ccn3c2NC2CCCCC2)cc1 | 12µM* | . | 9% | ? | 18µM* | .
Cc1oc2c(c1C(=O)Nc1cccc3ccccc13)CCCC2 | 13µM* | 2% | -3% | 82% | 10µM* | 6%
Cc1ccccc1CCNC(=O)c1ccc(NC(=O)N2CC(C)Sc3ccccc32)cc1 (stereo not drawn) | 7.3µM* | . | . | 3% | 18µM* | .
COc1cc2c(cc1O)CC[C@@H]1[C@@H]2CC[C@]2(C)[C@@H](O)CC[C@@H]12 | 4.6µM* | -20% | . | . | 1.8µM* | -7%
COc1ccc(C2=NN(C(C)=O)C(c3ccc4nccnc4c3)C2)cc1OC (stereo not drawn) | . | . | . | -26% | . | .
COc1ccc(-c2nc(C#N)c(NCCc3ccccc3)o2)cc1 | 14µM* | 101% | ? | -9%[57.4 µM] | 15µM* | 7%
CN(CCCN)C1CCCCC1 | . | . | . | -4% | . | .
Cc1cc(C(=O)CCl)c(C)n1CCc1ccccc1 | 4.6µM* | 17% | 9% | -28% | 3.3µM* | -12%
Cc1ccc(C(=O)N/N=C\c2ccc(-c3ccc(Cl)c(Cl)c3)o2)cn1 | ? | ? | -16% | 0% | ? | ?
O=C1CCCc2ccccc2N1Cc1ccc(Cl)cc1 | ? | 9% | 5% | -15% | ? | -15%
N#Cc1ccccc1OCc1cccc2ccccc12 | . | . | . | -15% | . | .
Cc1c(C(=O)NCc2cccnc2)oc2ccc(S(=O)(=O)N3CCC4(CC3)OCCO4)cc12 | -27% | 5% | 23µM* | 0% | ? | 0%
COc1cc(-c2cnc3c(NC(C)=O)cc(-c4cccc(C(=O)NCCO)c4)cn23)cc(OC)c1OC | 10µM* | . | . | ? | 16µM* | .
CC1CCCCC1NC(=O)CSc1ccc2c(c1)OCCCO2 (stereo not drawn) | . | . | . | -3% | . | .
Cc1ccc(-n2nc(C)c3c(C)c(CCC(=O)NCC4CCCO4)c(=O)n(C)c32)cc1 (stereo not drawn) | 23µM* | 1% | ? | 5% | ? | 1%
Oc1cccc(C(Nc2ccccn2)c2ccc3cccnc3c2O)c1Cl (stereo not drawn) | 3.3µM* | . | . | ? | 0.65µM* | .
COc1ccc(-c2cc(-c3n[nH]c(=S)n3-c3ccccc3OC)[nH]n2)cc1 | -14% | ? | 15% | ? | -10% | ?
Cc1ccc2c(c1)cc(C(=O)NCCc1ccccc1)n2C | . | . | . | -30% | . | .
N#Cc1ccc(-n2cccc2C=O)cc1 | . | . | . | -9% | . | .
Cc1onc(-c2ccccc2)c1C(=O)N1CCN(c2ccccn2)CC1 | 18% | 8% | 5% | 9% | -20% | -10%
